Source: PubChem BioAssay (several laboratories)
Only some compounds are listed: those with a hit (about 2.2% of all), similar ones and a draw of the others.
TROY NFkB inh: inhibitors of TROY-driven NF-kB signaling, primary screen, Q293 LMP1-TROYcd cells, NF-kB luciferase, uHTS. AID 1347056, 2019. 360,000 compounds, 0.98% hits. Q293 LMP1-TROYcd NF-kB luciferase reporter, 4 h. inhibition, % at 10 µM;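 active = compounds whose plate-normalised and pattern-corrected inhibition of the luciferase reporter signal at the single screening dose is 50% or more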
TWEAK Fn14 block: inhibitors of TWEAK-Fn14 signaling, primary screen, luciferase reporter cells, uHTS; TWEAK-stimulated Fn14 reporter cells, luciferase luminescence, 8 h; inhibition, % at 10 µM; AID 1159606, 2016; 360,000 compounds, 2% hits; in the data active = inhibition above about 50%
LGR2 antag: inhibitors of bursicon-induced LGR2 CRE-luciferase signal, primary screen, cell-based, HEK293, CRE-luciferase reporter, bursicon stimulation; Drosophila bursicon receptor LGR2 (rickets); bursicon-stimulated, 4 h; inhibition, % at 9.99 µM; 380,000 compounds, 0.35% hits; AID 720647, 2013;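 active = drop in luminescence signal, shown as inhibition above about 50% in the replicate tests, limit read from the data, passing the limit was not always enough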;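 note: agonist challenge used bursicon conditioned medium at about half maximal strength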
HSP90 refold inh: HSP90 inhibitors, primary screen, cell lysate, luminescence; Heat shock protein HSP 90 (rabbit reticulocyte lysate; luciferase refolding); Rabbit reticulocyte lysate, luciferase refolding luminescence, 3 h; inhibition, % at 5.6 µM; 290,000 compounds, 0.91% hits; AID 1789, 2009;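 active = inhibition above the screen-wide mean plus 3 SD, computed separately per campaign, cut at about 16% in these data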;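 note: 0% = DMSO wells and 100% = 60 µM geldanamycin wells; inhibitors lower the luminescence because luciferase stays unfolded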
HSP90 inh confirm: HSP90 inhibitors, confirmation, cell lysate, luminescence. 2,300 compounds, 64% hits. inhibition, % at 5.9 µM. rabbit reticulocyte lysate, luciferase refolding luminescence, 3 h. shares compounds with HSP90 refold inh; in the data active = inhibition above about 18%;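 note: 0% = vehicle wells and 100% = reference inhibitor wells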
FLuc counter: firefly luciferase inhibitors, HSP90 counter-screen, confirmation, artefact control for HSP90 inhibitor project, biochemical, luminescence, triplicate; inhibition, % at 5.9 µM; shares compounds with HSP90 refold inh; purified native firefly luciferase; AID 1847, 2009; 2,300 compounds, 48% hits;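 active = inhibition above the mean inhibition of all tested sample wells plus 3 SD, cut at about 10% in these data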;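 note: 0% = DMSO with luciferase and 100% = wells lacking luciferase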
Target sequence (P08659 whole entry, looked up): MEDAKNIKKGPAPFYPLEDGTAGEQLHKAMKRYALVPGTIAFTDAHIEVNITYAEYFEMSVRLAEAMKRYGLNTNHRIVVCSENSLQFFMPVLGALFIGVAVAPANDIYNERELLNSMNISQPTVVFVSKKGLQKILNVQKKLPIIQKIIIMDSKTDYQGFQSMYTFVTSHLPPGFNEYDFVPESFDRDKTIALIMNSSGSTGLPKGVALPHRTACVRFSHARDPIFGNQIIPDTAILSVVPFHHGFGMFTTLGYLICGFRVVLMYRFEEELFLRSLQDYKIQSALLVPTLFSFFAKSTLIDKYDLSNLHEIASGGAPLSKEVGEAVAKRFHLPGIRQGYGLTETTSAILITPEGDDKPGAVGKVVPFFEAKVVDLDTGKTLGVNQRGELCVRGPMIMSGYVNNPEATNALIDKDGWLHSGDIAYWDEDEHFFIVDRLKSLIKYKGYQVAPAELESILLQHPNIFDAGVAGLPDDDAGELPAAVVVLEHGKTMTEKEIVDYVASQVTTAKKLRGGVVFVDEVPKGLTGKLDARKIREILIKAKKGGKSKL
Starred values were filed as active, the others as inactive.

Results for O=C(NCCc1ccccc1)c1ccc2c(c1)OCO2 ?
TROY NFkB inh: 70*; TWEAK Fn14 block: 94*; LGR2 antag: 79*; HSP90 refold inh: 76*; HSP90 inh confirm: 83*; FLuc counter: 78*

How did COc1ccc2c3c([nH]c2c1)[C@@H](CO)N(C(=O)C1CCC1)CC31CCN(S(C)(=O)=O)CC1 do in these assays?
LGR2 antag: 2

What do the screens show for `CCCNC(=O)N1C[C@H](C)[C@@H](OC)CN(C)C(=O)c2cc(NC(=O)CC)ccc2OC[C@@H]1C`?
LGR2 antag: -2

What do the screens show for `O=C(O)/C=C/c1ccc2ccccc2n1`?
TROY NFkB inh: -19; TWEAK Fn14 block: -9; HSP90 refold inh: 0

What do the screens show for `O=C1CCCc2cc3c(cc21)CCCC3`?
TROY NFkB inh: -4; TWEAK Fn14 block: -8

Results for Cc1ccc(O)c(N)c1 ?
TROY NFkB inh: 37; TWEAK Fn14 block: 34

How did c1ccc(C2CSc3ccccc3N2)cc1 (stereo not given) do in these assays?
TROY NFkB inh: -44; TWEAK Fn14 block: 14; LGR2 antag: -124; HSP90 refold inh: 38*; HSP90 inh confirm: -1; FLuc counter: -17

How did CC(C)c1ccc2oc(-c3cc(N)ccc3O)nc2c1 do in these assays?
TROY NFkB inh: 69*; TWEAK Fn14 block: 81*; HSP90 refold inh: 46*; HSP90 inh confirm: 80*; FLuc counter: 79*

What do the screens show for `O=C(OCC(=O)N1CCc2ccccc21)c1ccccc1F`?
TROY NFkB inh: -20; TWEAK Fn14 block: -19; LGR2 antag: -123; HSP90 refold inh: -1

How did Cc1nn(C)c(C)c1CNC(=O)c1cnn2c1NC(c1ccccc1)CC2C(F)(F)F (stereo not given) do in these assays?
TROY NFkB inh: -7; TWEAK Fn14 block: -22; LGR2 antag: 13; HSP90 refold inh: -2

Results for N#Cc1c(NC(=O)c2nc3ncccn3n2)sc2c1CCCCC2 ?
TROY NFkB inh: 3; TWEAK Fn14 block: 70*; LGR2 antag: 23; HSP90 refold inh: 65*; HSP90 inh confirm: 78*; FLuc counter: 28*

How did Cc1ccc(/C=C2\SC(=S)N(CCCC(=O)Nc3ccccn3)C2=O)cc1 do in these assays?
TROY NFkB inh: 68*; TWEAK Fn14 block: 79*; HSP90 refold inh: 34*; HSP90 inh confirm: 39*; FLuc counter: -18

How did Cc1ccc(S(=O)(=O)Nc2ccc3c(c2)C(=O)N([C@H](C)CO)C[C@@H](C)[C@H](CN(C)S(C)(=O)=O)OCCCC[C@@H](C)O3)cc1 do in these assays?
LGR2 antag: -3

What do the screens show for `CN1C(=O)c2cc(NC(=O)c3ccc(F)c(F)c3)ccc2OC[C@H]2O[C@H](CC(=O)N3CCOCC3)CC[C@H]21`?
LGR2 antag: 3

How did CCCOc1ccc(C(=O)c2ccccc2C(=O)OC2CCOC2=O)cc1OCCC (stereo not given) do in these assays?
TROY NFkB inh: -8; TWEAK Fn14 block: -17; LGR2 antag: 3

What do the screens show for `CN1C(=O)c2cc(NC(=O)c3cccs3)ccc2OC[C@H]2O[C@@H](CC(=O)NCCN3CCCCC3)CC[C@@H]21`?
LGR2 antag: -4

What do the screens show for `CN(C)c1ccc(C(=S)NCc2ccco2)cc1`?
TROY NFkB inh: -27; TWEAK Fn14 block: 63*; HSP90 refold inh: 57*; HSP90 inh confirm: 65*; FLuc counter: 38*

How did COCCNC(=O)C(=O)NCCN1CCNCC1 do in these assays?
TROY NFkB inh: -2; TWEAK Fn14 block: 11; LGR2 antag: 24; HSP90 refold inh: 34*; HSP90 inh confirm: -2; FLuc counter: -8

What do the screens show for `Cc1c(-c2ccccc2)oc2c(C(=O)N3CCN(c4ccc([N+](=O)[O-])cc4)CC3)cccc2c1=O`?
TROY NFkB inh: 42; TWEAK Fn14 block: 75*; LGR2 antag: 43; HSP90 refold inh: 21*; HSP90 inh confirm: 10; FLuc counter: 1

What do the screens show for `CC(O)CNC(=S)Nc1ccccc1` (stereo not given)?
TROY NFkB inh: -7; TWEAK Fn14 block: 4; LGR2 antag: -1; HSP90 refold inh: 23*; HSP90 inh confirm: -6; FLuc counter: -13

How did Cc1ccc(C(=O)O/N=C(\N)c2ccccn2)c(C)c1 do in these assays?
TROY NFkB inh: 87*; TWEAK Fn14 block: 104*; LGR2 antag: 101*; HSP90 refold inh: 92*; HSP90 inh confirm: 97*; FLuc counter: 94*

How did CO[C@H]1CN(C)C(=O)c2ccc(NS(C)(=O)=O)cc2OC[C@H](C)N(Cc2cccnc2)C[C@@H]1C do in these assays?
LGR2 antag: 1

How did CNC(=O)/C(C#N)=C/c1c(N2CC(C)OC(C)C2)nc2ccccn2c1=O (stereo not given) do in these assays?
TROY NFkB inh: -1; TWEAK Fn14 block: 3; LGR2 antag: 3; HSP90 refold inh: -3

What do the screens show for `COC(=O)c1ccc2nc(NC(=O)C3CC3)sc2c1`?
TROY NFkB inh: -20; TWEAK Fn14 block: -3; LGR2 antag: -59; HSP90 refold inh: 39*; HSP90 inh confirm: 57*; FLuc counter: -20

Results for CCCc1cc(=O)oc2cc(OCC(=O)NCC3CCC(C(=O)O)CC3)ccc12 (stereo not given) ?
TROY NFkB inh: -1; TWEAK Fn14 block: -5; LGR2 antag: 12; HSP90 refold inh: 25*; HSP90 inh confirm: 0; FLuc counter: -5

What do the screens show for `O=Cc1ccc(OCc2cccc(C(F)(F)F)c2)cc1O`?
TROY NFkB inh: 30; TWEAK Fn14 block: 15; LGR2 antag: -25; HSP90 refold inh: -4

Results for CCc1ccc(/C=N/NC(=O)c2ccccn2)cc1 ?
TROY NFkB inh: 42; TWEAK Fn14 block: 86*; LGR2 antag: 71*; HSP90 refold inh: 23*; HSP90 inh confirm: 73*; FLuc counter: 65*

How did N#Cc1ccc(-c2ccc3c(c2)[C@H]2[C@H](CCN2C(=O)C2CCCC2)[C@@H](CO)N3)cc1 do in these assays?
LGR2 antag: -2

What do the screens show for `Cc1cc(NO)nc(-c2ccc(Br)cc2)n1`?
TROY NFkB inh: -16; TWEAK Fn14 block: 8; HSP90 refold inh: 81*; HSP90 inh confirm: 79*; FLuc counter: -17

Results for COc1ccc(-c2ccn(-c3cccc(F)n3)n2)cc1 ?
TROY NFkB inh: -22; TWEAK Fn14 block: 56*; LGR2 antag: -82; HSP90 refold inh: 22*; HSP90 inh confirm: 33*; FLuc counter: 18*

How did COc1cccc(CNC(=O)C2=C(C)C(=O)OC23CCC(C)CC3)c1 (stereo not given) do in these assays?
TROY NFkB inh: 20; TWEAK Fn14 block: -14; HSP90 refold inh: 35*; HSP90 inh confirm: -2; FLuc counter: -4
